{"source": "PubChem BioAssay (EPA / NIEHS)", "note": "“And” between values parts separate entries of the source, which are not always exact repeats. Identical values can stand only once. Records with an inconclusive call do not appear. The source made the active and inactive calls. The calls were made as follows: active = hit-call score of the fitted dose curve at least 0.9, where 1 is the maximum; inconclusive = response in the unintended direction; inactive = score below 0.9."}
{"target": "Peroxisome proliferator-activated receptor gamma (Homo sapiens) (UniProt P37231)", "sequence (P37231 whole entry, looked up)": "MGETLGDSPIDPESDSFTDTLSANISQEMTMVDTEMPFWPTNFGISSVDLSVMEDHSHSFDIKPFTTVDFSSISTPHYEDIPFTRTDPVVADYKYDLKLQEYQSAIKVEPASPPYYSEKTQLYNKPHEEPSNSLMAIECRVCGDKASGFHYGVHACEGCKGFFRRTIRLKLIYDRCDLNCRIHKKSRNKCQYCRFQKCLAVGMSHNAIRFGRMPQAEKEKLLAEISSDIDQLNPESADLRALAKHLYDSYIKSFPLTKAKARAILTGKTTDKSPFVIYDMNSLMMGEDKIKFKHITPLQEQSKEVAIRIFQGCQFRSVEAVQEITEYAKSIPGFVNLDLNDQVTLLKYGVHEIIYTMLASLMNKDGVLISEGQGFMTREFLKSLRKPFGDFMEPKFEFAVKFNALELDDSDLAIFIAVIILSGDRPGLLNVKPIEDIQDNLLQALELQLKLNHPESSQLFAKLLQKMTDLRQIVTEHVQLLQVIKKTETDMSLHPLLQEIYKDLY", "test": "OT_PPARg_PPARgSRC1_0480: Odyssey Thera (OT) 8-hour Protein-Complementation Assay for Peroxisome Proliferator-activated Receptor Gamma / SRC-1 Co-activator (AID 2283387);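 also: nuclear to cytoplasmic split Venus YFP fluorescence ratio reporting PPARg SRC-1 interaction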", "procedure": "OT_PPARg_PPARgSRC1_0480 is a cell-based assay that uses HEK293T, a human kidney cell line, with measurements taken at 8 hours after chemical dosing in a 384-well plate.OT_PPARg_PPARgSRC1_0480 is one of one assay component(s) measured or calculated from the OT_PPARg_PPARgSRC1_0480 assay. It is designed to make measurements of protein fragment complementation, a form of binding reporter, as detected with fluorescence intensity signals by Protein-fragment Complementation technology.Data from the assay component OT_PPARg_PPARgSRC1_0480 was analyzed into 1 assay endpoint. This assay endpoint, OT_PPARg_PPARgSRC1_0480, was analyzed in the positive analysis fitting direction relative to DMSO as the negative control and baseline of activity. Using a type of binding reporter, measures of receptor for gain-of-signal activity can be used to understand the binding at the pathway-level as they relate to the gene PPARG. Furthermore, this assay endpoint can be referred to as a primary readout, because the performed assay has only produced 1 assay endpoint. To generalize the intended target to other relatable targets, this assay endpoint is annotated to the nuclear receptor intended target family, where the subfamily is non-steroidal.\nThe OT PPARg/SRC-1 assay assessed receptor-chemical interactions using a rapidly maturing, intensely fluorescent mutant of YFP known as Venus, rationally dissected into two separate fragments. The fragments were obtained as follows: first, fragments coding for YFP1 and YFP2 (corresponding to amino acid residues 1-158 and 159-239 of the full length YFP, respectively) were generated by oligonucleotide synthesis (Blue Heron Biotechnology), and then PCR mutagenesis was used to generate the mutant fragments IFP1 and IFP2. Fusion constructs were transfected into HEK293T cells with a (Gly4Ser)2 linker between the PPARg/SRC-1 and YFP fragment genes to facilitate complementation when interacting proteins bring fragments into close proximity. The construct is transiently transfected in HEK293T cells 48 hours prior to treatment with test compounds. Cells are seeded into optical quality 384-well poly-D-lysine coated plates in MEM alpha medium (Invitrogen) supplemented with 10 percent FBS (Gemini Bio-Products) 1 percent penicillin and 1 percent streptomycin, and grown in 37C incubator equilibrated to 5 percent CO2. Cells are allowed to adhere for 24 hours prior to treatment with compounds of interest or controls for 8 hours. Cells are fixed in 4 percent formaldehyde and stained with Draq5 (BioStatus) to identify cells and subcellular compartment boundaries prior to signal detection. 8 Images per well were acquired on an Evotec Opera at 2 wavelengths (488 and 635nm), and the ratio of fluorescence in the nucleus relative to fluorescence in the cytoplasm (N/C Ratio) in the 488nm channel was calculated for a minimum of 350 cells per image."}
{"smiles": "Cc1cccc([N+](=O)[O-])c1", "outcome": "inactive"}
{"smiles": "Cc1cccc(C)c1N", "outcome": "inactive"}
{"smiles": "Cc1ccccc1CO[C@@H]1C[C@@]2(C(C)C)CC[C@]1(C)O2", "outcome": "inactive"}
{"smiles": "O=S(=O)(O)C(F)(F)C(F)(F)C(F)(F)C(F)(F)F", "outcome": "inactive"}
{"smiles": "Cc1ccccc1[N+](=O)[O-]", "outcome": "inactive"}
{"smiles": "CC1=C2C[C@H]3[C@@H](CC=C4C[C@@H](O)CC[C@@]43C)[C@@H]2CC[C@]12O[C@@H]1C[C@H](C)CN[C@H]1[C@H]2C", "outcome": "inactive"}
{"smiles": "O=C(O)C(F)(F)C(F)(F)C(F)(F)C(F)(F)C(F)(F)C(F)(F)C(F)(F)C(F)(F)F", "outcome": "inactive"}
{"smiles": "Clc1ccc(C(Cl)(Cl)Cl)cc1", "outcome": "inactive"}
{"smiles": "ClC1=C(Cl)[C@]2(Cl)[C@@H]3[C@@H]4C[C@@H]([C@H]5O[C@@H]45)[C@@H]3[C@@]1(Cl)C2(Cl)Cl", "outcome": "inactive"}
{"smiles": "Cc1cc(O)ccc1Cl", "outcome": "inactive"}
{"smiles": "CCCCCCOC(=O)c1ccccc1C(=O)OCCCCCC", "outcome": "inactive"}
{"smiles": "CCC(=O)O[C@H]1CC[C@H]2[C@@H]3CCC4=CC(=O)CC[C@]4(C)[C@H]3CC[C@]12C", "outcome": "inactive"}
{"smiles": "OCC(O)CO", "outcome": "inactive"}
{"smiles": "C[C@]12CCC(=O)C=C1CC[C@@H]1[C@@H]2CC[C@@]2(C)[C@H]1CC[C@]2(C)O", "outcome": "inactive"}
{"smiles": "Cc1cc2c3c(c1)C(c1ccccc1)=N[C@@H](NC(=O)c1ccncc1)C(=O)N3CC2", "AC50": "25 µM (active) and 20.8 µM (active)"}
{"smiles": "O=C(NC(=O)c1cc(F)c(F)cc1Cl)Nc1cc(F)ccc1N1CCC(C(=O)O)CC1", "outcome": "inactive"}
{"smiles": "ClC1=C(Cl)[C@]2(Cl)[C@@H]3[C@@H](Cl)[C@H]4O[C@H]4[C@@H]3C1(Cl)C2(Cl)Cl", "outcome": "inactive"}
{"smiles": "Cc1ccccc1O", "outcome": "inactive"}
{"smiles": "CCCN(CCC)N=O", "outcome": "inactive"}
{"smiles": "Nn1cnnc1", "outcome": "inactive"}
{"smiles": "ClC1=C(Cl)[C@]2(Cl)[C@@H]3[C@H]4C[C@H]([C@@H]5O[C@H]45)[C@@H]3[C@@]1(Cl)C2(Cl)Cl", "outcome": "inactive"}
{"smiles": "CCOCCOC(C)=O", "outcome": "inactive"}
{"smiles": "N#Cc1ccc(N(CC(N)=O)CC(F)(F)F)cc1C(F)(F)F", "outcome": "inactive"}
{"smiles": "c1ccc(-c2ccccc2)cc1", "outcome": "inactive"}
{"smiles": "CCNc1nc(NC(C)C)nc(SC)n1", "outcome": "inactive"}
{"smiles": "CO/C=C(/C(=O)OC)c1ccccc1COc1cccc(C(F)(F)F)n1", "outcome": "inactive"}
{"smiles": "Oc1ccc(C(c2ccc(O)cc2)(C(F)(F)F)C(F)(F)F)cc1", "outcome": "inactive"}
{"smiles": "CCCCCCCCOC(=O)c1ccccc1C(=O)OCCCCCCCC", "outcome": "inactive"}
{"smiles": "COS(=O)(=O)OC", "outcome": "inactive"}
{"smiles": "Cc1cc(-c2ccc(N)c(C)c2)ccc1N", "outcome": "inactive"}
{"smiles": "Oc1c(Cl)c(Cl)c(Cl)c(Cl)c1Cl", "outcome": "inactive"}
{"smiles": "Cc1ccc(O)c(C)c1", "outcome": "inactive"}
{"smiles": "CC#Cc1cc(C)nc(Nc2ccccc2)n1", "outcome": "inactive"}
{"smiles": "CC(c1ccc(O)cc1)(c1ccc(O)cc1)c1ccc(O)cc1", "outcome": "inactive"}
{"smiles": "CC(C)(c1ccccc1)c1ccc(O)cc1", "outcome": "inactive"}
{"smiles": "O=C(O)C(F)(F)C(F)(F)C(F)(F)C(F)(F)C(F)(F)F", "outcome": "inactive"}
{"smiles": "CN(C)CCO", "outcome": "inactive"}
{"smiles": "Oc1ccc(Cl)cc1Cl", "outcome": "inactive"}
{"smiles": "O=C(N[C@H]1CN2CCC1CC2)c1cc2ccoc2cn1", "outcome": "inactive"}
{"smiles": "O=S(=O)(O)C(F)(F)C(F)(F)C(F)(F)C(F)(F)C(F)(F)C(F)(F)F", "outcome": "inactive"}
